# Several values for one entry are separate records, joined by “and”; a condition that tells them apart may be missing. Identical values can stand only once. Among all 5,500 compounds or so, about 2,000 (36%) were called active. Roughly 18% stayed inconclusive and do not appear here. Cut-off read from the data, not from the text of the source: active = normalized growth mostly below about 0.91 (no sharp cut-off); inconclusive = no clear call, values can overlap the other calls; inactive = mostly above about 0.92. Some of the results follow.
# Assay: chemical genetic growth profiling, strain panel (AID 1159580);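 note: tested at 20 µM; growth read once vehicle control cultures reached saturation at 30 °C; 1 = growth at the plate median or of vehicle wells; lower values mean less growth of the strain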
# Details: S. cerevisiae deletion strains, growth OD
smiles,measurement,setting,value
COc1c(C)c2c(c(O)c1C/C=C(\C)CCC(=O)O)C(=O)OC2,normalized growth,"locus YAL013W, strain DEP1, stronger effect = lower value",0.84 (active)
same,normalized growth,"locus YAL021C, strain ccr4, stronger effect = lower value",0.556 (active)
same,normalized growth,"locus YAL026C, strain drs2, stronger effect = lower value",0.323 (active)
same,normalized growth,"locus YAL030W, strain snc1, stronger effect = lower value",0.621 (active)
same,normalized growth,"locus YBL061C, strain skt5, stronger effect = lower value",0.712 (active)
same,normalized growth,"locus YBR009C, strain hhf1, stronger effect = lower value",0.417 (active)
same,normalized growth,"locus YBR021W, strain FUR4, stronger effect = lower value",1.07 (inactive)
same,normalized growth,"locus YBR023C, strain chs3, stronger effect = lower value",0.602 (active)
same,normalized growth,"locus YBR171W, strain sec66, stronger effect = lower value",0.945 (inactive)
same,normalized growth,"locus YBR229C, strain ROT2, stronger effect = lower value",0.973 (inactive)
same,normalized growth,"locus YBR231C, strain swc5, stronger effect = lower value",0.386 (active)
same,normalized growth,"locus YBR279W, strain paf1, stronger effect = lower value",0.613 (active)
same,normalized growth,"locus YCL011C, strain gbp2, stronger effect = lower value",0.47 (active)
same,normalized growth,"locus YCL016C, strain dcc1, stronger effect = lower value",0.518 (active)
same,normalized growth,"locus YCL029C, strain bik1, stronger effect = lower value",0.723 (active)
same,normalized growth,"locus YCL069W, strain vba3, stronger effect = lower value",0.395 (active)
same,normalized growth,"locus YCR088W, strain abp1, stronger effect = lower value",0.508 (active)
same,normalized growth,"locus YDL005C, strain med2, stronger effect = lower value",0.915 (inactive)
same,normalized growth,"locus YDL035C, strain GPR1, stronger effect = lower value",0.789 (active)
same,normalized growth,"locus YDL040C, strain nat1, stronger effect = lower value",0.758 (active)
same,normalized growth,"locus YDL074C, strain BRE1, stronger effect = lower value",0.498 (active)
same,normalized growth,"locus YDL101C, strain DUN1, stronger effect = lower value",0.95 (inactive)
same,normalized growth,"locus YDL134C, strain PPH21, stronger effect = lower value",0.876 (active)
same,normalized growth,"locus YDL185W, strain tfp1, stronger effect = lower value",0.185 (active)
same,normalized growth,"locus YDL192W, strain arf1, stronger effect = lower value",0.737 (active)
same,normalized growth,"locus YDR001C, strain nth1, stronger effect = lower value",0.604 (active)
same,normalized growth,"locus YDR069C, strain doa4, stronger effect = lower value",0.713 (active)
same,normalized growth,"locus YDR101C, strain arx1, stronger effect = lower value",0.668 (active)
same,normalized growth,"locus YDR137W, strain rgp1, stronger effect = lower value",0.345 (active)
same,normalized growth,"locus YDR150W, strain NUM1, stronger effect = lower value",0.997 (inactive)
same,normalized growth,"locus YDR159W, strain sac3, stronger effect = lower value",0.401 (active)
same,normalized growth,"locus YDR162C, strain NBP2, stronger effect = lower value",0.77 (active)
same,normalized growth,"locus YDR195W, strain ref2",1.09 (inactive)
same,normalized growth,"locus YDR297W, strain sur2, stronger effect = lower value",0.664 (active)
same,normalized growth,"locus YDR318W, strain mcm21, stronger effect = lower value",0.625 (active)
same,normalized growth,"locus YDR334W, strain swr1, stronger effect = lower value",0.341 (active)
same,normalized growth,"locus YDR335W, strain msn5, stronger effect = lower value",0.549 (active)
same,normalized growth,"locus YDR388W, stronger effect = lower value",0.75 (active)
same,normalized growth,"locus YDR392W, strain spt3, stronger effect = lower value",0.0934 (active)
same,normalized growth,"locus YDR502C, strain sam2, stronger effect = lower value",0.666 (active)
same,normalized growth,"locus YEL003W, strain gim4, stronger effect = lower value",0.539 (active)
same,normalized growth,"locus YEL037C, strain rad23, stronger effect = lower value",0.451 (active)
same,normalized growth,"locus YEL061C, strain CIN8 (second series), stronger effect = lower value",0.368 (active)
same,normalized growth,"locus YEL061C, strain CIN8, stronger effect = lower value",0.863 (active)
same,normalized growth,"locus YER015W, strain faa2, stronger effect = lower value",0.667 (active)
same,normalized growth,"locus YER016W, strain bim1, stronger effect = lower value",0.761 (active)
same,normalized growth,"locus YER110C, stronger effect = lower value",1.02 (inactive)
same,normalized growth,"locus YER111C, strain swi4, stronger effect = lower value",0.662 (active)
same,normalized growth,"locus YER155C, strain BEM2 (second series), stronger effect = lower value",0.363 (active)
same,normalized growth,"locus YER155C, strain BEM2, stronger effect = lower value",0.781 (active)
same,normalized growth,"locus YER167W, strain BCK2, stronger effect = lower value",0.582 (active)
same,normalized growth,"locus YFR010W, strain ubp6, stronger effect = lower value",0.384 (active)
same,normalized growth,"locus YGL078C, strain dbp3, stronger effect = lower value",0.349 (active)
same,normalized growth,"locus YGL086W, strain mad1, stronger effect = lower value",0.759 (active)
same,normalized growth,"locus YGL167C, strain pmr1, stronger effect = lower value",0.666 (active)
same,normalized growth,"locus YGL173C, strain kem1, stronger effect = lower value",0.82 (active)
same,normalized growth,"locus YGL227W, strain vid30, stronger effect = lower value",0.494 (active)
same,normalized growth,"locus YGL240W, strain doc1, stronger effect = lower value",0.95 (inactive)
same,normalized growth,"locus YGL248W, strain PDE1, stronger effect = lower value",0.861 (active)
same,normalized growth,"locus YGL253W, strain hxk2, stronger effect = lower value",0.437 (active)
same,normalized growth,"locus YGR078C, strain PAC10, stronger effect = lower value",0.808 (active)
same,normalized growth,"locus YGR135W, strain pre9, stronger effect = lower value",0.874 (active)
same,normalized growth,"locus YGR229C, strain SMI1, stronger effect = lower value",0.608 (active)
same,normalized growth,"locus YGR252W, strain gcn5, stronger effect = lower value",1.01 (inactive)
same,normalized growth,"locus YHR013C, strain ard1, stronger effect = lower value",0.533 (active)
same,normalized growth,"locus YHR027C, strain rpn1, stronger effect = lower value",0.699 (active)
same,normalized growth,"locus YHR030C, strain SLT2, stronger effect = lower value",0.974 (inactive) and 0.154 (active)
same,normalized growth,"locus YHR079C, strain IRE1 (second series), stronger effect = lower value",0.536 (active)
same,normalized growth,"locus YHR079C, strain IRE1, stronger effect = lower value",0.165 (active)
same,normalized growth,"locus YHR094C, strain hxt1, stronger effect = lower value",0.734 (active)
same,normalized growth,"locus YHR129C, strain ARP1, stronger effect = lower value",0.869 (active)
same,normalized growth,"locus YHR142W, strain chs7, stronger effect = lower value",0.33 (active)
same,normalized growth,"locus YHR200W, strain rpn10, stronger effect = lower value",0.889 (active)
same,normalized growth,"locus YIL066C, strain RNR3, stronger effect = lower value",0.835 (active)
same,normalized growth,"locus YIL073C, strain SPO22, stronger effect = lower value",0.794 (inactive)
same,normalized growth,"locus YIL125W, strain kgd1, stronger effect = lower value",0.238 (active)
same,normalized growth,"locus YIR030C, strain dcg1, stronger effect = lower value",0.745 (active)
same,normalized growth,"locus YJL092W, strain hpr5, stronger effect = lower value",0.505 (active)
same,normalized growth,"locus YJL095W, strain BCK1 (second series), stronger effect = lower value",0.714 (active)
same,normalized growth,"locus YJL095W, strain BCK1, stronger effect = lower value",0.755 (active) and 0.169 (active)
same,normalized growth,"locus YJL115W, strain asf1, stronger effect = lower value",0.593 (active)
same,normalized growth,"locus YJL129C, strain trk1, stronger effect = lower value",0.686 (active)
same,normalized growth,"locus YJL134W, strain LCB3, stronger effect = lower value",0.976 (inactive)
same,normalized growth,"locus YJL154C, strain vps35, stronger effect = lower value",0.596 (active)
same,normalized growth,"locus YJL164C, strain tpk1, stronger effect = lower value",0.469 (active)
same,normalized growth,"locus YJL166W, strain qcr8, stronger effect = lower value",0.641 (active)
same,normalized growth,"locus YJL168C, strain set2, stronger effect = lower value",0.979 (inactive)
same,normalized growth,"locus YJL187C, strain SWE1 (second series), stronger effect = lower value",0.749 (active)
same,normalized growth,"locus YJR043C, strain POL32, stronger effect = lower value",0.906 (inactive)
same,normalized growth,"locus YJR066W, strain TOR1, stronger effect = lower value",0.0708 (active)
same,normalized growth,"locus YJR075W, strain HOC1, stronger effect = lower value",0.772 (active)

# Source: PubChem BioAssay AID1159580 (chemical genetic matrix, 2015)
